Results on five molecules are retold here after PubChem BioAssay (NCI).

Common to all, as to experiment: NCI-60 one-dose screen, 48 h (100 = growth as untreated, 0 = no growth, -100 = all killed)
For experiment [1], the system named is 786-0 renal. The note with it: 10 µM.
Experiment [2] has as its system K-562 leukemia. Conditions: 10 µM.
In experiment [3] the test system is MALME-3M melanoma. The note with it: 10 µM.
Experiment [4] concerns RXF 393 renal. Conditions: 10 µM.
The subject of experiment [5] is EKVX NSCLC. The note with it: 10 µM.
Experiment [6] deals with SN12C renal. Conditions: 10 µM.
Experiment [7] deals with UO-31 renal. The note with it: 10 µM.
In experiment [8] the test system is TK-10 renal. Conditions: 10 µM.
The subject of experiment [9] is ACHN renal. Conditions: 10 µM.
Experiment [10] deals with CAKI-1 renal. The note with it: 10 µM.
Experiment [11] concerns CCRF-CEM leukemia. Conditions: 10 µM.
For experiment [12], the system named is OVCAR-8 ovarian. The note with it: 10 µM.
For experiment [13], the system named is OVCAR-5 ovarian. The note with it: 10 µM.
Experiment [14] concerns OVCAR-4 ovarian. Conditions: 10 µM.
Experiment [15] concerns SK-OV-3 ovarian. Conditions: 10 µM.
Experiment [16] concerns OVCAR-3 ovarian. Conditions: 10 µM.
The test system of experiment [17] is NCI/ADR-RES ovarian. The note with it: 10 µM.
Experiment [18] concerns BT-549 breast. The note with it: 10 µM.
The test system of experiment [19] is MCF7 breast. The note with it: 10 µM.
Experiment [20] deals with MDA-MB-468 breast. Conditions: 10 µM unless noted.

About 83,000 compounds went through this panel and 20% of them were active in at least one assay; those are over-represented in the sample as a whole.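 The test compound was applied at a single concentration to cells in 96-well plates for 48 hours, and percent growth was recorded.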 Values without a mark were called inactive. The source made the active and inactive calls. The calls were made as follows: active = growth percent below 10; inactive = the rest.

On to `COc1cc(OC)c(S(=O)(=O)N(CCCl)CCCl)cc1C(=O)/C=C/c1ccc(C)cc1`, for which the growth in experiment [1] was 14.2%; in [2], 70.9%; in experiment [3], 83.5%; in [4], -17.9% (active); in [5], 89.5%; in [6] it was 53.6%. For the same molecule, the growth in experiment [7] was 55.6%; in experiment [8] it was 106%; in [9], 64.9%; in experiment [10] it was 65.3%; in [11], 70.7%; in experiment [12] it was 54.2%. The growth is 91.7% in experiment [13]; 52.2% in experiment [14]; 74.5% in experiment [15]; 112% in experiment [16]; 63.2% in experiment [17]; 93.8% in experiment [18]. The growth in experiment [19] is 63.6%; in experiment [20], 68.6%.
Take `COc1cc2cc(C(=O)N3C[C@@H](CCl)c4c3cc(OC(=O)N3CCN(C)[C@@H]5CSSC[C@@H]53)c3ccccc43)[nH]c2c(OC)c1OC`: the growth was -9.47% (active) in experiment [1]; 10.1% in experiment [2]; -70.3% (active) in [3]; -80.7% (active) in experiment [4]; -56.1% (active) in experiment [5]; -44.6% (active) in [6]. Besides, the growth in [7] is -33.5% (active); in experiment [8], 13.8%; in experiment [9], -41.3% (active); in experiment [10] it was -0.707% (active); in [11], -25.1% (active); in experiment [12] it was -3.43% (active). For the same molecule, the growth was -6.69% (active) in [13]; -6.86% (active) in [14]; -6.59% (active) in experiment [15]; -15.8% (active) in [16]; -22.2% (active) in experiment [17]; -82.6% (active) in experiment [18]. Further, the growth in experiment [19] was -8.94% (active); in experiment [20], -80% (active).
As for `O=C(/C=C/c1ccc(Cl)cc1)c1nc2ccccc2n1Cc1ccc(Br)cc1`, the growth in experiment [1] was 38.9%; in experiment [2], 13.6%; in experiment [3], 71.5%; in experiment [4], 37.6%; in [5], 39.9%; in experiment [6], 52.9%. Further, the growth in experiment [7] was 42.6%; in experiment [8], 93.7%; in [9], 51.1%; in [10], 57.4%; in [11] it was -10.9% (active); in experiment [12] it was 66%. In addition, the growth in [13] was 89.9%; in experiment [14], 68.5%; in [15] it was 94.7%; in experiment [16], 38.2%; in experiment [17] it was 62.6%; in experiment [18] it was 37.2%. For the same molecule, the growth in [19] was 9.41% (active); in experiment [20], 9.05% (active).
In the case of `C=CC[Se]C(=O)c1ccc(C(=O)[Se]CC=C)s1`, the growth is -96.3% (active) in experiment [1]; -23.1% (active) in experiment [2]; -47.7% (active) in experiment [3]; -93.6% (active) in [4]; -89.2% (active) in experiment [5]; -55.8% (active) in experiment [6]. The growth in experiment [7] is -98.1% (active); in [8], -80% (active); in experiment [9], -45.6% (active); in experiment [10], -83.9% (active); in [11], -12% (active); in experiment [12] it was -80.5% (active). Further, the growth was -61.8% (active) in experiment [13]; -67.6% (active) in [14]; -95.2% (active) in experiment [15]; -92.9% (active) in experiment [16]; -23.1% (active) in experiment [17]; -92.3% (active) in [18]. The results for the growth in experiment [19] and in experiment [20] were -55.4% (active) and -60.6% (active), respectively.
Turning to `C#CC[Se]C(=O)c1ccc2n[se]nc2c1`, the growth was 63.4% in [1]; 4.82% (active) in experiment [2]; 41.5% in experiment [3]; 70.8% in experiment [4]; 13.8% in experiment [5]; 56.3% in experiment [6]. For the same molecule, the growth was 22.6% in experiment [7]; 65.1% in experiment [8]; 35.6% in [9]; 71.3% in experiment [10]; -24.8% (active) in [11]; 74.9% in [12]. Further, the growth in experiment [13] was 75.7%; in [14], 74.5%; in experiment [15] it was 95.4%; in experiment [16], 46.2%; in experiment [17], 49.5%; in experiment [18], 52.1%. Moreover, the growth in experiment [19] is 31.6%; in [20] it was 25.9%.
